Laboratory results reported in PubChem BioAssay (NCATS).
Inconclusive results are not listed. Calls of active or inactive are those of the source. The call rests on the fitted dose curve; in most records, active means well fitted activation curve with a large enough effect; inconclusive means small, poorly fitted or top-dose-only effect; inactive means no such curve, though single readings can be large or run the other way.

Biological target: Cellular tumor antigen p53 (Homo sapiens) (UniProt P04637)
Test: Primary qHTS for small molecule compounds that upregulate eGFP-tagged delta133p53alpha (in N-terminal) cells. (AID 2060322); further: nearly all actives have a fitted effect of over 75% in size;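 on activation: series mostly up to about 56 µM; 0% = DMSO vehicle and 100% = reference activator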
Conditions: NCI-H358 eGFP-delta133p53alpha fluorescence, 24 h; activation: hits give high values
How it was run: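 NCI-H358 cells pre-induced 24 h with 10 ng/ml doxycycline to express N-terminal eGFP-delta133p53alpha, then dosed 24 h at 37C without doxycycline; fixed, Hoechst-stained, GFP intensity by laser scanning cytometry, normalized to DMSO (0%) and 57.5 uM 5-azacytidine (100%).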
Potency means the concentration at half of the fitted maximal effect.

Chain of Cellular tumor antigen p53 (Homo sapiens) (P04637 whole entry, looked up): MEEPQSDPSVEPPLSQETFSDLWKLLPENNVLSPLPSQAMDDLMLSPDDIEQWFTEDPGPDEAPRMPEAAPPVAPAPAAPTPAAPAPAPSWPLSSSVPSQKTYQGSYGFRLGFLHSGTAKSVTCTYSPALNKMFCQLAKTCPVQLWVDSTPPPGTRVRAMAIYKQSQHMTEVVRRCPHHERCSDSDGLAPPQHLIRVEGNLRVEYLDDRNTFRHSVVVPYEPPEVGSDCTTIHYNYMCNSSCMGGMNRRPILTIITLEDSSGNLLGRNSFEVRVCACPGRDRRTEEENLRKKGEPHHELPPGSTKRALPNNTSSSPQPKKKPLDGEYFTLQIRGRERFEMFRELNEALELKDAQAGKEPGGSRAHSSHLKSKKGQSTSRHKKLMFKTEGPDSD

| SMILES | activation | Potency |
| --- | --- | --- |
| CCOC(=O)O[C@]1(C(=O)OCCl)CC[C@@H]2[C@H]3CCC4=CC(=O)C=C[C@]4(C)[C@@H]3[C@@H](O)C[C@@]21C | -2.28% (inactive) | – |
| C[C@@H]1CCN(C(=O)CC#N)C[C@H]1N(C)c1ncnc2[nH]ccc12 | -11.8% (inactive) | – |
| CC[C@H]1OC(=O)[C@H](C)C(=O)[C@H](C)[C@@H](O[C@H]2O[C@H](C)C[C@H](N(C)C)[C@@H]2O)[C@](C)(OC)C[C@@H](C)C(=O)[C@H](C)[C@H]2N(CCCCn3cnc(-c4cccnc4)c3)C(=O)O[C@]12C | 1.46% (inactive) | – |
| CCOC(=O)C(=O)CCCCCCl | -5.02% (inactive) | – |
| CCN(CCCCOC(=O)c1ccc(OC)c(OC)c1)C(C)Cc1ccc(OC)cc1 (stereo not drawn) | -6.69% (inactive) | – |
| CC(=O)N[C@@H](CC(C)C)C(=O)O | 0% (inactive) | – |
| N[C@H](C(=O)O)c1ccc(O)cc1 | -13.4% (inactive) | – |
| CN=C(N)NC(=O)Nc1c(C)cccc1C | 5.86% (inactive) | – |
| CC(=O)Nc1ccc(CC(=O)O)cc1 | 6.21% (inactive) | – |
| Cc1c(Cl)cccc1Nc1ccccc1C(=O)O | 8.47% (inactive) | – |
| CO[C@H]1/C=C\O[C@@]2(C)Oc3c(C)c(O)c4c(O)c(c5c(nc6cc(C)ccn65)c4c3C2=O)NC(=O)/C(C)=C\C=C/[C@H](C)[C@H](O)[C@@H](C)[C@@H](O)[C@@H](C)[C@H](OC(C)=O)[C@@H]1C | -1.91% (inactive) | – |
| COc1cc(NS(=O)(=O)c2ccc(N)cc2)nc(OC)n1 | -0.195% (inactive) | – |
| CN(C)c1ccc(C(=O)NCCCCCC(=O)NO)cc1 | 10.1% (inactive) | – |
| CCCC(O)C(CC)CO (stereo not drawn) | 6.21% (inactive) | – |
| O=C1[C@H]2CCCC[C@H]2C(=O)N1CCCCN1CCN(c2nsc3ccccc23)CC1 | 10.7% (inactive) | – |
| C=CC[C@@H]1C=C(C)C[C@H](C)C[C@H](OC)[C@H]2O[C@@](O)(C(=O)C(=O)N3CCCC[C@H]3C(=O)O[C@H](C(C)=C[C@@H]3CC[C@H](O)[C@H](OC)C3)[C@@H](C)[C@@H](O)CC1=O)[C@@H](C)C[C@@H]2OC | 23.1% (inactive) | – |
| OC(CCCN1CCCCC1)(c1ccccc1)c1ccccc1 | -16.4% (inactive) | – |
| Cc1ccccc1N1CCN(CCc2nnc3n2CCCC3)CC1 | -10.7% (inactive) | – |
| O=C(COCCOCCOCC(=O)Nc1c(I)cc(I)c(C(=O)O)c1I)Nc1c(I)cc(I)c(C(=O)O)c1I | 10% (inactive) | – |
| C#C[C@]1(O)CC[C@H]2[C@@H]3CCC4=CC(=O)CC[C@@H]4[C@H]3CC[C@@]21C | 7.34% (inactive) | – |
| O=C(O)CCNC(=O)c1ccccc1 | -12.6% (inactive) | – |
| CC(=O)N1CCN(c2ccc(O)cc2)CC1 | -15.3% (inactive) | – |
| Nc1c2c(nc3c1CCC3)CCCC2 | -11.7% (inactive) | – |
| O=S(=O)(O)c1ccc2nc(-c3ccccc3)[nH]c2c1 | 23.2% (inactive) | – |
| CC(C)n1c(/C=C/[C@@H](O)C[C@@H](O)CC(=O)O)c(-c2ccc(F)cc2)c2ccccc21 | -1.69% (inactive) | – |
| CC[C@H]1CN2CCc3cc(OC)c(OC)cc3[C@H]2C[C@@H]1C[C@@H]1NCCc2cc(OC)c(OC)cc21 | – | 1370 nM (active) |
| Nc1ccc(C(=O)O)cc1 | -29.9% (inactive) | – |
| NC(=O)NN=Cc1ccc([N+](=O)[O-])o1 | 13.5% (inactive) | – |
